# Screens deposited in PubChem by several laboratories.
# Sampled rows, rich in hits. Any-hit rate of the full collection: about 2.2%.
# PLC-gamma1 inh = inhibitors of human phospholipase C gamma1; P19174; 370,000 compounds, 0.84% hits; purified PLC-gamma1, fluorogenic substrate, fluorescence; inhibition, % at 12.2 µM; in the data active = inhibition above about 9.5%
# PLC-beta3 inh = inhibitors of human phospholipase C beta3. 370,000 compounds, 0.18% hits. Q01970. Purified PLC-beta3, fluorogenic substrate, fluorescence. inhibition, % at 12.2 µM;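 note: 0% = median of compound wells on plate and 100% = full blocker control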
# Target sequence (Q01970 whole entry, looked up): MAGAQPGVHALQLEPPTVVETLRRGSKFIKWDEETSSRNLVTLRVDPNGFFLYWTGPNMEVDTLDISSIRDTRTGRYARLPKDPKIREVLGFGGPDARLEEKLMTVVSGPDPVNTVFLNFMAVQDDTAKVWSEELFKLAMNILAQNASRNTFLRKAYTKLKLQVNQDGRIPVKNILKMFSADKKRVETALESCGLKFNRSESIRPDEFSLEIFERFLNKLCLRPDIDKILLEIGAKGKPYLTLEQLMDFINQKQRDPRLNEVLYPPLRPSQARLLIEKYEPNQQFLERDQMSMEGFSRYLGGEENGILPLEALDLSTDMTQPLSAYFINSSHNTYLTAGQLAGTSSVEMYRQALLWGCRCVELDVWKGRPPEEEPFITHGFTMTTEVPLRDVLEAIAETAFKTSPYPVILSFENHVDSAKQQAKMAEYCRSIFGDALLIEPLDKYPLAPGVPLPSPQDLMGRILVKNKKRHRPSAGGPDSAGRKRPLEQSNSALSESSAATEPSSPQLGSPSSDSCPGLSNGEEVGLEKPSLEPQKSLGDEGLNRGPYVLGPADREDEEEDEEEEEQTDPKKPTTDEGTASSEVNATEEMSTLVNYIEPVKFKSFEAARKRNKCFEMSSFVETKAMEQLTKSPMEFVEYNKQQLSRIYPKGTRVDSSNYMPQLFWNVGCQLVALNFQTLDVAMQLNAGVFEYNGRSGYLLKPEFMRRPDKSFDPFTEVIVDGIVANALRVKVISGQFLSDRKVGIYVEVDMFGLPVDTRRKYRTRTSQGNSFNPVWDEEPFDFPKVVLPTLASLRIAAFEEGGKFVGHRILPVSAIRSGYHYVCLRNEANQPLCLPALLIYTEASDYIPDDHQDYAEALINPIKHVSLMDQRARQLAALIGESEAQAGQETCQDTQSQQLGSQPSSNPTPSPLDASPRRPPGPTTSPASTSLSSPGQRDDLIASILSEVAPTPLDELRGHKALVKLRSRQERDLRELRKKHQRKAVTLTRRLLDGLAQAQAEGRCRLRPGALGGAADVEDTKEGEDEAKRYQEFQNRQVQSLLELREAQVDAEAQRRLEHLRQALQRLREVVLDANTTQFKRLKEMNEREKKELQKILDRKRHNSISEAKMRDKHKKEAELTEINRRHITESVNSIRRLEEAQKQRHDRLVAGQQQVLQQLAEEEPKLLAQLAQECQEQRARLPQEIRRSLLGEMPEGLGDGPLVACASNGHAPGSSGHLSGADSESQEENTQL
# FAS-TE inh = blocks the thioesterase domain of human fatty acid synthase | P49327 | inhibition, % at 15 µM | 360,000 compounds, 0.67% hits | AID 602261 | recombinant FAS-TE, OMFH fluorogenic substrate, fluorescence endpoint;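 active = compounds whose normalised, plate-corrected inhibition of enzyme fluorescence in the single-dose primary screen is 50% or more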;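 note: 0% = DMSO with enzyme and 100% = substrate without enzyme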
# H9c2 protect = modulators protecting cardiomyocytes from myocardial damage. H9c2 cardiomyocytes, H2O2 injury protection, ATPLite, 2 h. protection from H2O2 cell death, % at 20 µM. 360,000 compounds, 0.63% hits;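 active = compounds giving at least 50% protection of heart cells from peroxide-induced death in the single-dose screen, raw or plate-pattern-corrected value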;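 note: 0% = DMSO wells with peroxide and 100% = DMSO wells without peroxide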
# PLCgamma1 ctr = counter-screen for PLC-beta3 inhibitors: inhibitors of human PLC-gamma1 | shares compounds with PLC-gamma1 inh | purified PLC-gamma1, fluorogenic substrate, fluorescence | inhibition, % at 12.3 µM | 3,300 compounds, 3.1% hits | AID 743258; in the data active = inhibition above about 9.5%
# PLCb3 confirm = confirmation of human PLC-beta3 inhibitors. shares compounds with PLC-gamma1 inh. purified PLC-beta3, fluorogenic substrate fluorescence. inhibition, % at 12.3 µM. 3,300 compounds, 1% hits
# An asterisk follows results filed as active; / = not tested or not shown; ! = not confirmed by another sample. Cut-off read from the data, not from the text of the source, unless noted: active = inhibition above about 11%; inactive = the rest.
SMILES,PLC-gamma1 inh,PLC-beta3 inh,FAS-TE inh,H9c2 protect,PLCgamma1 ctr,PLCb3 confirm
CC1(C(=O)NS(=O)(=O)c2cccc(Cl)c2)CCN1C(=O)CC1CCCC1 (stereo unspecified),-1,-3,-6,3,/,/
c1csc(C(c2nnnn2C2CCCCC2)N2CCN(c3nc4ccccc4s3)CC2)c1 (stereo unspecified),11*,6,23,-10,-1,1
COc1ccc(CC(=O)Nc2cccc(-c3nnc(-c4ccco4)o3)c2)cc1,2,-4,12,-8,/,/
CC(=O)c1cccc(Nc2nc(-c3sc(C)nc3C)cs2)c1,-2,-13,7,41,/,/
Cc1cc(C)n(-c2nc3c(c(=O)[nH]c(=O)n3C)n2C(C)C)n1,5,14*,-5,7,-6,-3
COCCn1c(SCC(=O)OC(C)C)nnc1-c1ccccc1,12*,8,-4,2,-3,0
Cc1cc(C)c(NC(=O)Nc2ccccc2C)c(Cl)c1,7,-1,-5,5,/,/
Cc1cccc(Nc2nc(N)c([N+](=O)[O-])c(NCc3ccco3)n2)c1,14*,7,32,-7,-2,-15
CCOC(=O)[C@@]12CCCC=C1N(CCc1ccc(Cl)cc1)C(=O)[C@H]2CC(=O)N1CCN(C(=O)c2ccco2)CC1,1,1,/,/,/,/
Cc1ccccc1S(=O)(=O)N1C[C@H]2CON(C)[C@H]2C[C@H]1c1cccc(-c2ccc(C#N)cc2)c1,3,2,23,5,/,/
COc1cc(NC(=O)CCc2c(C)nc3nc(C)nn3c2C)cc(OC)c1,4,1,-5,10,/,/
O=C(Oc1ccc([N+](=O)[O-])cc1)C1CC(=O)N(c2ccc3c(c2)OCCO3)C1 (stereo unspecified),13*,1,7,-6,-3,-1
CCOc1cc(Br)cc(C(c2c(C(=O)O)[nH]c3ccccc23)c2c(C(=O)O)[nH]c3ccccc23)c1O,28*,-10,2,-2,48*,-4
COc1ccc(S(=O)(=O)Nc2c(F)cccc2F)cc1,14*,5,-5,3,-2,-1
Nc1ccc2c(c1)C(=O)C(=O)c1ccccc1-2,53*,2,30,-23,51*,9
CCN1CCN(C(CNS(=O)(=O)c2ccc(C)cc2)c2ccccc2)CC1 (stereo unspecified),2,-8,-4,-3,/,/
O=C(NC1CCC1)C1CCC(=O)N(Cc2cccc(F)c2)C1 (stereo unspecified),10*,-2,-6,8,1,1
O=C(CCC(=O)Nc1ccccc1Cl)NNC(=O)NC1CCCCC1,0,-9,-7,0,/,/
Cc1ccc(C(=O)OCC(=O)Nc2ccccc2C(F)(F)F)cc1S(=O)(=O)N1CCOCC1,6,11*,1,-1,-6,-3
O=C(Nc1ccccc1C(F)(F)F)c1ccc(F)c(S(=O)(=O)N2CCOCC2)c1,13*,4,-1,6,1,-4
CCc1nccn1CC(=O)c1ccc(O)c(O)c1,1,-1,/,/,/,/
C[C@H](CO)N1C[C@H](C)[C@@H](CN(C)Cc2ccncc2)Oc2c(NS(=O)(=O)c3cn(C)cn3)cccc2C1=O,-5,-6,-12,3,/,/
CC(C)[C@H](N)C(=O)OCC(CO)OCn1cnc2c(=O)[nH]c(N)nc21 (stereo partly specified),7,2,/,/,/,/
Cn1ccsc1=NC(=O)c1ccc(S(=O)(=O)C(F)F)cc1,-2,-12,2,-3,/,/
COc1cccc(-c2nnc(SCC(=O)Nc3ccc(OCc4ccccc4)cc3)n2Cc2ccco2)c1,-1,-4,/,/,/,/
SMILES,PLC-gamma1 inh,PLC-beta3 inh,FAS-TE inh,H9c2 protect,PLCgamma1 ctr,PLCb3 confirm
Cc1cc(N2CCN(C(=O)Oc3ccc(-c4ccccc4)cn3)CC2)c2ccccc2n1,12*,0,/,/,2,-2
COc1cc(C(=O)NCc2ccc(C)cc2)ccc1OC(F)F,9.7*,-3,2,7,1,-6
COC(=O)CSc1nc(N2CCOCC2)c2c(c1C#N)CC(C)(C)OC2,-33,-46,-2,3,/,/
Cc1ccc(-c2c[n+](CC(=O)Nc3nc(-c4ccccc4)cs3)c3n2CCC3)cc1,12*,11*,-9,-6,4,3
Cn1c(SCC2CCC2)nnc1-c1ccco1,1,1,/,/,/,/
O=C(Nc1ccccc1C(=O)Nc1ccc(Br)cn1)c1cccc([N+](=O)[O-])c1,10*,-7,-2,-12,-9,-2
Cc1csc(SCC(=O)c2c(N)n(CC(C)C)c(=O)n(C)c2=O)n1,5,-1,-3,-11,/,/
CCNC(=O)C1(C)CCN(C(=O)c2cc(OC)c(OC)c(OC)c2)C1 (stereo unspecified),-1,1,-6,-2,/,/
